Whole data set: some 33,000 sequences, median “e-score” near -0.05, cut for the highest 2% near 0.38. Shown is part of a subset that was picked to be rich in the highest values.
molecular target: T1, SIX1-Q177R homeodomain (human, UniProt Q15475 108-198, Q177R); assay: universal protein binding microarray; Universal all-10-mer PBM (8x60K, AMADID 030236), 300 nM GST-tagged protein, Alexa Fluor 488 anti-GST; buffer, salt, pH and temperature not stated (as in Berger); high values mean tight binding; details: protein: ivt; tags: N-terminal GST; dsDNA, one strand shown
T1 sequence: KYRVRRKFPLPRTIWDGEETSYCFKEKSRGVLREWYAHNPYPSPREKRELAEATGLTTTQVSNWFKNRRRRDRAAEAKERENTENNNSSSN
Procedure, shortened: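 Homeodomains carrying a GST tag were produced by in vitro transcription/translation, then quantified by anti-GST western blot against a recombinant GST standard curve. Duplicate applications at 300 nM final concentration were made to universal 'all 10-mer' protein binding microarrays in 8×60K format. The Universal PBM Analysis Suite was used to express binding as 8-mer E-scores.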

How did the binding signal turn out when CATGTGTA was run?
The binding signal was 0.2594 ± 0.00165 E-score.

Which binding signal does the source give for ACCCCGGA here?
The binding signal was 0.299 ± 0.00931 E-score.

With AGTGTCCG as the sequence, how does the binding signal read?
The binding signal was 0.365 ± 0.00508 E-score.

With CCATACAC as the sequence, how does the binding signal read?
The binding signal was 0.3962 ± 0.00378 E-score.

CATCTGAC was tested. Which binding signal did it give?
The binding signal was 0.236 ± 0.0527 E-score.

GCCACACC was tested. Which binding signal did it give?
The binding signal was 0.367 ± 0.0389 E-score.

CACCAGCA was tested. Which binding signal did it give?
The binding signal was 0.341 ± 0.0362 E-score.

For AAGAGTGT, which binding signal is on record?
The binding signal was 0.363 ± 0.0349 E-score.

With CACACGGG as the sequence, how does the binding signal read?
The binding signal was 0.332 ± 0.0383 E-score.

Which binding signal does the source give for GGGGTACC here?
The binding signal was 0.247 ± 0.0225 E-score.

For CCCAGGCG, which binding signal is on record?
The binding signal was 0.167 ± 0.0378 E-score.

For CCGGGTCA, which binding signal is on record?
Its binding signal is 0.285 ± 0.0196 E-score.

With ATAACACA as the sequence, how does the binding signal read?
Its binding signal is 0.2399 ± 0.00217 E-score.

For TCGTGACA, which binding signal is on record?
Its binding signal is 0.329 ± 0.0128 E-score.

For AGTGTTGA, which binding signal is on record?
The binding signal was 0.318 ± 0.0168 E-score.

How did the binding signal turn out when AGAAACGG was run?
The binding signal was 0.152 ± 0.0193 E-score.

With CGAATGAC as the sequence, how does the binding signal read?
Its binding signal is 0.198 ± 0.0214 E-score.

For CCTGACGC, which binding signal is on record?
Its binding signal is 0.161 ± 0.00552 E-score.

Which binding signal does the source give for AGTGTTGC here?
The binding signal was 0.321 ± 0.00542 E-score.

ACTGAGTG was tested. Which binding signal did it give?
Its binding signal is 0.1766 ± 0.000721 E-score.

With CACTGTTA as the sequence, how does the binding signal read?
The binding signal was 0.255 ± 0.0243 E-score.

Which binding signal does the source give for ATACGACA here?
The binding signal was 0.18 ± 0.0318 E-score.

Which binding signal does the source give for TCTTAACA here?
The binding signal was 0.202 ± 0.0606 E-score.

ATCGTGTG was tested. Which binding signal did it give?
Its binding signal is 0.229 ± 0.0199 E-score.

For CATTACAC, which binding signal is on record?
The binding signal was 0.452 ± 0.0182 E-score.

CAACCACG was tested. Which binding signal did it give?
Its binding signal is 0.155 ± 0.0108 E-score.

With GGTATCAA as the sequence, how does the binding signal read?
The binding signal was 0.325 ± 0.0148 E-score.

With CCCTGACG as the sequence, how does the binding signal read?
The binding signal was 0.152 ± 0.00643 E-score.

How did the binding signal turn out when ACAGTGTC was run?
The binding signal was 0.387 ± 0.00426 E-score.

Which binding signal does the source give for AGCACCAG here?
Its binding signal is 0.247 ± 0.0221 E-score.

AGTGTATA was tested. Which binding signal did it give?
Its binding signal is 0.359 ± 0.0244 E-score.

How did the binding signal turn out when CACCCACA was run?
Its binding signal is 0.365 ± 0.00539 E-score.

ACCCTCGG was tested. Which binding signal did it give?
The binding signal was 0.2 ± 0.0194 E-score.

GGGGGTAC was tested. Which binding signal did it give?
The binding signal was 0.331 ± 0.0182 E-score.

For AGCACCGC, which binding signal is on record?
Its binding signal is 0.288 ± 0.023 E-score.

GCGAGACA was tested. Which binding signal did it give?
The binding signal was 0.249 ± 0.00462 E-score.

For TAATGACA, which binding signal is on record?
The binding signal was 0.203 ± 0.0464 E-score.

For AACACCCC, which binding signal is on record?
Its binding signal is 0.4753 ± 0.00361 E-score.

How did the binding signal turn out when ACCACACC was run?
Its binding signal is 0.407 ± 0.0186 E-score.

How did the binding signal turn out when GACACGAC was run?
The binding signal was 0.436 ± 0.00629 E-score.

Which binding signal does the source give for CACTAGCA here?
Its binding signal is 0.163 ± 0.00431 E-score.

How did the binding signal turn out when GATACCCC was run?
Its binding signal is 0.419 ± 0.00493 E-score.

For CCCCCAAC, which binding signal is on record?
The binding signal was 0.17 ± 0.0237 E-score.

For ATCCCCTC, which binding signal is on record?
The binding signal was 0.196 ± 0.00519 E-score.

AATTGGGG was tested. Which binding signal did it give?
Its binding signal is 0.17 ± 0.027 E-score.

GATGACCC was tested. Which binding signal did it give?
Its binding signal is 0.211 ± 0.0466 E-score.

ACACCTTG was tested. Which binding signal did it give?
The binding signal was 0.44 ± 0.00935 E-score.

GGAGTGTA was tested. Which binding signal did it give?
The binding signal was 0.417 ± 0.0148 E-score.

Which binding signal does the source give for ACCCGGGC here?
The binding signal was 0.199 ± 0.0334 E-score.

With CCTATAAC as the sequence, how does the binding signal read?
The binding signal was 0.194 ± 0.0389 E-score.

How did the binding signal turn out when ACTCCACT was run?
The binding signal was 0.263 ± 0.0258 E-score.

Which binding signal does the source give for CCCCTGAG here?
Its binding signal is 0.16 ± 0.00444 E-score.

Which binding signal does the source give for AGGGAGTA here?
Its binding signal is 0.178 ± 0.0384 E-score.

Which binding signal does the source give for CCGACTCC here?
Its binding signal is 0.159 ± 0.044 E-score.

With CACACGAC as the sequence, how does the binding signal read?
The binding signal was 0.237 ± 0.00357 E-score.

Which binding signal does the source give for CAACACAA here?
The binding signal was 0.182 ± 0.0648 E-score.

Which binding signal does the source give for CTCCCGCA here?
Its binding signal is 0.155 ± 0.0331 E-score.

How did the binding signal turn out when ACACGCGT was run?
Its binding signal is 0.402 ± 0.0109 E-score.

For ACACATAG, which binding signal is on record?
Its binding signal is 0.155 ± 0.0872 E-score.

How did the binding signal turn out when CTCCCGAC was run?
Its binding signal is 0.1532 ± 0.000212 E-score.

For ACCCGCCG, which binding signal is on record?
Its binding signal is 0.258 ± 0.00942 E-score.

For AGTGTTAT, which binding signal is on record?
The binding signal was 0.395 ± 0.041 E-score.

ACACCACA was tested. Which binding signal did it give?
Its binding signal is 0.485 ± 0.000106 E-score.

Which binding signal does the source give for GGGTAGGA here?
Its binding signal is 0.213 ± 0.0147 E-score.

GGGCGGTA was tested. Which binding signal did it give?
The binding signal was 0.18 ± 0.0297 E-score.

How did the binding signal turn out when CCCCTCGA was run?
Its binding signal is 0.23 ± 0.0411 E-score.

With AGCACACT as the sequence, how does the binding signal read?
The binding signal was 0.163 ± 0.0222 E-score.

Which binding signal does the source give for ACCCACCC here?
Its binding signal is 0.276 ± 0.0223 E-score.

For CTAGTGTC, which binding signal is on record?
The binding signal was 0.4067 ± 0.00058 E-score.

How did the binding signal turn out when ACTCCAGG was run?
Its binding signal is 0.228 ± 0.00384 E-score.

How did the binding signal turn out when ACACGCCC was run?
The binding signal was 0.4216 ± 0.00148 E-score.

With CCCCTCTA as the sequence, how does the binding signal read?
Its binding signal is 0.2508 ± 0.000354 E-score.

With CACTGTGC as the sequence, how does the binding signal read?
Its binding signal is 0.204 ± 0.00431 E-score.

For GTGTACAC, which binding signal is on record?
The binding signal was 0.4741 ± 0.00152 E-score.

ATATAGTG was tested. Which binding signal did it give?
Its binding signal is 0.265 ± 0.00494 E-score.

Which binding signal does the source give for GACACGGC here?
Its binding signal is 0.427 ± 0.0135 E-score.

For AGGGTATA, which binding signal is on record?
Its binding signal is 0.199 ± 0.0079 E-score.

How did the binding signal turn out when ACACCGAG was run?
Its binding signal is 0.4783 ± 0.00449 E-score.

How did the binding signal turn out when CGCCGACA was run?
Its binding signal is 0.209 ± 0.0201 E-score.

For CAGGAACA, which binding signal is on record?
Its binding signal is 0.259 ± 0.00612 E-score.

How did the binding signal turn out when AAACCTGG was run?
Its binding signal is 0.169 ± 0.0219 E-score.

GTGTGTCA was tested. Which binding signal did it give?
Its binding signal is 0.369 ± 0.0056 E-score.

How did the binding signal turn out when CCGGGCGA was run?
Its binding signal is 0.151 ± 0.0223 E-score.

With ACCCTACG as the sequence, how does the binding signal read?
Its binding signal is 0.164 ± 0.0266 E-score.

Which binding signal does the source give for CATGGTGG here?
The binding signal was 0.192 ± 0.00214 E-score.

Which binding signal does the source give for ACCATGGG here?
The binding signal was 0.162 ± 0.0492 E-score.

With GACACGTA as the sequence, how does the binding signal read?
Its binding signal is 0.39 ± 0.0131 E-score.

ACACGCCG was tested. Which binding signal did it give?
Its binding signal is 0.404 ± 0.009 E-score.

Reference: article PMC10668032, “Altered binding affinity of SIX1-Q177R correlates with enhanced WNT5A and WNT pathway effector expression in Wilms tumor”
